Compounds with a hit are over-represented: about 3.9% of the library has one in this group of screens.
Anthrax LF prot: inhibitors of Bacillus anthracis lethal factor protease | inhibition, % at 10 µM | multiplex microsphere protease cleavage assay, LF | P15917 | actives 0.12% (n = 360,000)
BH1578 lux ind: induces V. cholerae light production without autoinducers | actives 0.16% (n = 350,000) | V. cholerae BH1578 lux reporter, luminescence, 6 h | activation, % at 18.7 µM | AID 588436; in the data active = activation mostly above about 9.7%, no sharp cut-off; inconclusive = no clear call, values can overlap the other calls; inactive = mostly below about 3.7%
Autofluor counter: compound fluorescence in toxin protease inhibitor counterscreen | actives 3.1% (n = 360,000) | fluorescence intensity (test concentration not listed) | compound autofluorescence counterscreen, microsphere flow cytometry; hits give high values; in the data active = fluorescence intensity above about 16000; inconclusive = no clear call, values can overlap the other calls
BoNT F protease: inhibitors of Botulinum neurotoxin F light chain protease; Multiplex microsphere protease cleavage assay, flow cytometry; inhibition, % at 10 µM; actives 0.22% (n = 360,000); in the data active = inhibition above about 35%, passing the limit was not always enough; inconclusive = no clear call, values can overlap the other calls
MazF activator: activators of E. coli MazEF toxin-antitoxin RNase. P0AE70. FAM/BHQ RNA-DNA oligo cleavage fluorescence, 5 h. activation, % at 20 µM. actives 0.32% (n = 350,000); in the data active = activation above about 50%
Target sequence (P0AE70 whole entry, looked up): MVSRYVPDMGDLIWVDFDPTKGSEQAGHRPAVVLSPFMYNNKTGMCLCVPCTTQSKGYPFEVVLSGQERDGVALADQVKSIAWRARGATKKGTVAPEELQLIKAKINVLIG
BoNT-A LC inh2: blocks Botulinum neurotoxin A light chain protease; multiplex microsphere protease substrate cleavage, flow cytometry; inhibition, % at 10 µM; actives 0.17% (n = 360,000); AID 588499
Numbers stand for hits. Rule as the data show it, unless noted: active = inhibition above about 30%; inconclusive = no clear call, values can overlap the other calls; inactive = below that.

What do the screens show for `COc1ccc(OC)c(C(=O)c2coc3ccc(O)c(CN(C)C)c23)c1`?
Anthrax LF prot: inactive; BH1578 lux ind: inactive; Autofluor counter: inactive; BoNT F protease: inconclusive; MazF activator: inactive; BoNT-A LC inh2: inactive

What do the screens show for `CN(C)c1ccc(/C=C(/NC(=O)c2ccccc2)C(=O)NCCCn2ccnc2)cc1`?
Anthrax LF prot: inactive; BH1578 lux ind: inactive; Autofluor counter: inactive; BoNT F protease: inactive; MazF activator: 74; BoNT-A LC inh2: inactive

Results for CC1(C)CC(CC(=O)O)(c2ccc(F)cc2)CCO1 (centres undefined) ?
Anthrax LF prot: inactive; BH1578 lux ind: inactive; Autofluor counter: inactive; BoNT F protease: inactive; MazF activator: inactive; BoNT-A LC inh2: inactive

What do the screens show for `Cc1cc2cc(C)c3nnc(SCc4ccccn4)n3c2cc1C`?
Anthrax LF prot: inactive; BH1578 lux ind: inactive; Autofluor counter: inactive; BoNT F protease: inactive; MazF activator: inactive; BoNT-A LC inh2: inactive

How did O=C(c1ccco1)N1CCN(C2CC(=O)N(c3ccc4c(c3)OCO4)C2=O)CC1 (centres undefined) do in these assays?
Anthrax LF prot: inactive; BH1578 lux ind: inactive; Autofluor counter: 22383; BoNT F protease: inactive; MazF activator: inactive; BoNT-A LC inh2: inactive

What do the screens show for `CC(=O)Nc1cccc(-n2nnc(SCC(=O)Nc3ccc(F)c(Cl)c3)n2)c1`?
Anthrax LF prot: inactive; BH1578 lux ind: inactive; Autofluor counter: 16932; BoNT F protease: inactive; MazF activator: inactive; BoNT-A LC inh2: inactive

Results for CCC(C)(C(=O)NC1CCCCC1)N(C(=O)c1cnccn1)c1c(C)n(C)n(-c2ccccc2)c1=O (centres undefined) ?
Anthrax LF prot: inactive; BH1578 lux ind: inactive; Autofluor counter: 21469; BoNT F protease: inactive; MazF activator: inactive; BoNT-A LC inh2: inconclusive

What do the screens show for `O=C(Nc1cccc(/C=C/c2ccccn2)c1)c1ccc(-n2cncn2)c([N+](=O)[O-])c1`?
Anthrax LF prot: inactive; BH1578 lux ind: inactive; Autofluor counter: inactive; BoNT F protease: inactive; MazF activator: inactive; BoNT-A LC inh2: inactive

How did CCOc1cc(S(=O)(=O)NCc2ccccc2)c(OCC)cc1-n1cnnn1 do in these assays?
Anthrax LF prot: inactive; BH1578 lux ind: inactive; Autofluor counter: 21889; BoNT F protease: inactive; MazF activator: inactive; BoNT-A LC inh2: inconclusive

How did COc1ccc(CCNC(=O)C(=O)NCc2ccc(C(C)C)cc2)cc1OC do in these assays?
Anthrax LF prot: inactive; BH1578 lux ind: inactive; Autofluor counter: 24221; BoNT F protease: inactive; MazF activator: inactive; BoNT-A LC inh2: inconclusive

Results for Nc1nc(CN2CCN(c3ccccc3F)CC2)nc(Nc2ccccc2)n1 ?
Anthrax LF prot: inactive; BH1578 lux ind: inactive; Autofluor counter: 16781; BoNT F protease: inactive; MazF activator: inactive; BoNT-A LC inh2: inactive

How did CCOC(=O)c1ccc(N/C=C\C(=O)c2cccc(OC)c2)cc1 do in these assays?
Anthrax LF prot: inactive; BH1578 lux ind: inactive; Autofluor counter: inactive; BoNT F protease: inactive; MazF activator: inactive; BoNT-A LC inh2: inactive

Results for CCc1nc2ccc(C(=O)Nc3ccc4c(c3)OCC(=O)N4)cn2c1N(CC)Cc1cccc(Br)c1 ?
Anthrax LF prot: inactive; BH1578 lux ind: inactive; Autofluor counter: inactive; BoNT F protease: inactive; BoNT-A LC inh2: inactive

How did Cc1ccccc1CC(=O)Nc1ccc2c(c1)c(=O)n(C)n2-c1cccs1 do in these assays?
Anthrax LF prot: inactive; BH1578 lux ind: inactive; Autofluor counter: inactive; BoNT F protease: inactive; BoNT-A LC inh2: inactive

Results for COc1ccc(/C(N)=N/OC(=O)c2cc(-c3ccccc3)nc3ccccc23)cc1 ?
Anthrax LF prot: inactive; BH1578 lux ind: inactive; Autofluor counter: 19686; BoNT F protease: inactive; MazF activator: inactive; BoNT-A LC inh2: inactive

What do the screens show for `CCOC(=O)c1cnc(-n2cc(C)cn2)nc1NCc1ccc2c(c1)OCO2`?
Anthrax LF prot: inactive; BH1578 lux ind: inactive; Autofluor counter: 21542; BoNT F protease: inactive; MazF activator: inactive; BoNT-A LC inh2: inconclusive

Results for CCOc1ccccc1/C=N/NC(=O)CNC(=O)c1cccs1 ?
Anthrax LF prot: inactive; BH1578 lux ind: inactive; Autofluor counter: inactive; BoNT F protease: inactive; MazF activator: inactive; BoNT-A LC inh2: inactive

How did OC1(c2ccc(F)cc2)CCNC1 (centres undefined) do in these assays?
Anthrax LF prot: inactive; BH1578 lux ind: inactive; Autofluor counter: 23064; BoNT F protease: inactive; MazF activator: inactive; BoNT-A LC inh2: inactive

Results for COc1ccc(NC(=S)NNC(=O)C(C)n2nc(C)c([N+](=O)[O-])c2C)cc1 (centres undefined) ?
Anthrax LF prot: inactive; BH1578 lux ind: inactive; Autofluor counter: inactive; BoNT F protease: inactive; MazF activator: inactive; BoNT-A LC inh2: inactive

What do the screens show for `O=C(CNC(=O)c1cccc(S(=O)(=O)N2CCc3ccccc32)c1)Nc1ccccc1Br`?
Anthrax LF prot: inactive; BH1578 lux ind: inactive; Autofluor counter: inconclusive; BoNT F protease: inactive; MazF activator: inactive; BoNT-A LC inh2: inactive

Assay outcomes from PubChem BioAssay.
